Molecules are shown by their SMILES. Results filed as inconclusive are left out. Active and inactive are the calls of the source. Calls follow the shape of the dose curve; as a rule, active = well fitted inhibition curve with a large enough effect; inconclusive = small, poorly fitted or top-dose-only effect; inactive = flat fitted curve, though single readings scatter.
% is scaled to controls: 0 for no effect and ±100 for the full control effect.

Chain of Calcium and integrin-binding protein 1 (Homo sapiens) (Q99828 whole entry, looked up): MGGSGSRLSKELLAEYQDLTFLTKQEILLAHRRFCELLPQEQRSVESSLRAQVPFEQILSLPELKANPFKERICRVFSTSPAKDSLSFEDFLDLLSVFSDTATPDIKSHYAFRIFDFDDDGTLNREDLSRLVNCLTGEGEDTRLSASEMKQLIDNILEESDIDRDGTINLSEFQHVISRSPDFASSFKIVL

The experiment concerns the target Calcium and integrin-binding protein 1 (Homo sapiens) (UniProt Q99828). The experiment in a line: Primary qHTS for Identification of Calcium Integrin Binding Protein 1 (CIB1) Competitor (AID 1508620). Also: top concentration of the series differs between compounds. The note with it: CIB1-GST / FITC-alphaIIb peptide fluorescence polarization; series mostly up to 57.7 µM; activity change, negative = inhibition: at the top concentration. In short, it runs like this: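 Fluorescence polarization competition: GST-tagged CIB1 (1 uM final) preincubated with compound 15 min at room temperature, then FITC-labelled alphaIIb peptide (100 nM final) added. After 15 min at room temperature, polarization read at Ex 480/Em 540.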
(In general: qHTS replaces the single test concentration by a dilution series.)
As to `C[C@H]1CCCC=CC2C[C@H](O)C[C@@H]2[C@H](O)C=CC(=O)O1` (some centres not stated), the “activity change, negative = inhibition” value is -7.28% (inactive).

For `COc1ccc(CC2NCCc3cc(OC)c(OC)cc32)cc1OC` (configuration not stated), the “activity change, negative = inhibition” value was 1.87% (inactive). Consider `C#C[C@]1(O)C=C[C@@H]2[C@@H]3CCC4=CC(=O)CC[C@@H]4[C@H]3CC[C@@]21CC`, for which the “activity change, negative = inhibition” value is -1.11% (inactive). Next, `CC=C(C)C(=O)O[C@H]1C(C)=C2[C@@H]3OC(=O)[C@@](C)(O)[C@@]3(O)[C@@H](OC(=O)CCC)C[C@](C)(OC(C)=O)[C@@H]2[C@@H]1OC(=O)CCCCCCC`: 0.626% (inactive); `COc1cccc2c1[C@]13CCN(CC4CC4)[C@H](C2)[C@]1(OC)CCC(=O)C3`: 3.16% (inactive); `CC(C)(C)[C@]1(O)C[C@@H]2OC(=O)C[C@@]23C(=O)O[C@@H]2OC(=O)[C@H](O)C213` (some centres not stated): -0.103% (inactive). Next, `COC1=CC(C)=C[C@@H](C)[C@@H](O)[C@@H](C)CC(C)=CC=C[C@H](OC)[C@H]([C@@H](C)[C@@H](O)[C@H](C)[C@@]2(O)C[C@@H](O)[C@H](C)[C@@H](C(C)C)O2)OC1=O`: 0.0575% (inactive).

Source of the values: PubChem BioAssay (NCATS).
